A selection: hits, their analogues and other compounds. The true share with any hit is near 9.9%.
Tau fibril FP – blocks human tau fibril formation measured by polarization; Potency, µM (highest dose often 57.7 µM), for inactives: at the top dose activity, negative = inhibition, usual class: inhibitors; AID 1468; K18 P301L tau heparin fibrillization, Alexa594 FP, 6 h; hit rate 0.39% among 280,000; active means well fitted curve in the direction sought with a large enough effect; inconclusive means small, poorly fitted or top-dose-only effect, or another doubt; inactive means no such curve, though single readings can be large; an effect the other way counts as inactive or inconclusive; further: nearly all actives have a fitted effect of over 55% in size
Target sequence (P10636 561-689 P618L limits assumed): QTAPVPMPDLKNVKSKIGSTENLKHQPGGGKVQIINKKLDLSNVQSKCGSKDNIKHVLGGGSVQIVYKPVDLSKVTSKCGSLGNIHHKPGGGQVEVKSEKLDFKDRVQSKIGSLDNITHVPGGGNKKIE
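Steps: dispense K18 P301L tau (15 uM plus 0.24 uM Alexa 594 tracer, final) in pH 7 sodium acetate; add compound; add heparin (20 uM final); incubate 6 hr, 37 C; add ThT (30 uM final); after 1 hr ambient, read FP.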
Tau fibril ThT – tau fibrillization inhibition (ThT binding). P10636. recombinant tau K18 P301L, heparin-induced fibrillization, ThT fluorescence. Potency, µM (doses to about 57.4 µM), without a hit: at the top dose activity, negative = inhibition, hits mostly inhibitors. hit rate 2.1% among 270,000. AID 1460; active means well fitted curve in the direction sought with a large enough effect; inconclusive means small, poorly fitted or top-dose-only effect, or another doubt; inactive means no such curve, though single readings can be large; an effect the other way counts as inactive or inconclusive; further: nearly all actives have a fitted effect of over 55% in size
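Tau K18 P301L fragment (15 uM unlabeled plus 0.24 uM Alexa 594-labeled) in 100 mM sodium acetate pH 7 with compound, fibrillization induced by 20 uM heparin for 6 hr at 37 C. Thioflavin T (30 uM) added, fluorescence read after 1 hr (ex 450, em 510 nm).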
Tau fluor counter – counter-screen for tau fibril formation inhibitors; hit rate 0.93% among 280,000; Potency, µM (series often up to 57.7 µM), inactives show at the highest dose activity change, negative = decrease; tau K18 P301L Alexa594 fluorescence, heparin fibrillization; active means well fitted curve in the direction sought with a large enough effect; inconclusive means small, poorly fitted or top-dose-only effect, or another doubt; inactive means no such curve, though single readings can be large; an effect the other way counts as inactive or inconclusive; further: nearly all actives have a fitted effect of over 55% in size
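Human tau K18 P301L (15 uM unlabeled, 0.24 uM Alexa 594-labeled) in 100 mM sodium acetate pH 7 with 20 uM heparin, 6 hr at 37 C. ThT 30 uM added, 1 hr ambient; Alexa 594 FP and total fluorescence read at 555/632 nm.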
HPGD block – blocks human HPGD enzyme activity; P15428; purified HPGD, NADH fluorescence kinetic, PGE2 substrate; Potency, µM, without a hit: at the top dose activity change, negative = inhibition, most hits filed as inhibitors; hit rate 4.3% among 150,000; AID 894
Target sequence (P15428 whole entry, looked up): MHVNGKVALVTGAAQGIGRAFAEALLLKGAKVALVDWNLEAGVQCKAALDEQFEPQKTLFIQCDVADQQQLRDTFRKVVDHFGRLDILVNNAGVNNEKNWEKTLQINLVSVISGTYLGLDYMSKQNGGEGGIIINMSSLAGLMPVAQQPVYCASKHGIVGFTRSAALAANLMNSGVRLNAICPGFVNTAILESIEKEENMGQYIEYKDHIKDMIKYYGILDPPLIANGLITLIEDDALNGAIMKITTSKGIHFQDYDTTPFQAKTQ
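20 nM HPGD preincubated 15 min at room temperature with compound in 50 mM Tris-HCl pH 8, 0.01% Tween 20. Started with 1 mM NAD+ and 30 uM prostaglandin E2; NADH fluorescence (360/450 nm) read 5 times over 30-s intervals, last minus first.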
ALDH1A1 inh – ALDH1A1 (human) enzyme inhibition. Purified ALDH1A1, NADH fluorescence, propionaldehyde substrate. Potency, µM (titrated, usually from 75.3 µM), for inactives: at the top dose activity, negative = inhibition, usual class: inhibitors. hit rate 7.3% among 220,000. AID 1030;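 further: plate controls were no enzyme wells and a reference inhibitor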
JMJD2E inh – inhibitors of human JMJD2E histone demethylase. Potency, µM (series often up to 57.1 µM), without a hit: at the highest dose activity change, negative = inhibition, actives largely listed as inhibitors. hit rate 1.6% among 230,000. B2RXH2. JMJD2E catalytic domain, FDH-coupled NADH fluorescence (FDH is formaldehyde dehydrogenase);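 further: 0% = wells with enzyme and -100% = buffer wells without enzyme; nearly all actives have a fitted effect of over 50% in size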
Target sequence (B2RXH2 1-337 limits assumed): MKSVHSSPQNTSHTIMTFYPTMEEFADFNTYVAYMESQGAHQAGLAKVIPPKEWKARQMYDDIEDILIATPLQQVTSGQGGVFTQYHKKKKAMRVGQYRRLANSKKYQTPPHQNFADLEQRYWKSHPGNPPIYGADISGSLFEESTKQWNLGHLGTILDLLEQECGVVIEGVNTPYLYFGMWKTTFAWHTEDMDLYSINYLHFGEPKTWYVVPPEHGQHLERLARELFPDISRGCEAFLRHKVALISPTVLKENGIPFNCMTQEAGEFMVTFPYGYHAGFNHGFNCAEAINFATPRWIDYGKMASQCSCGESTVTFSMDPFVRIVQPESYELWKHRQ
The depositor's hits bear a star; ? = inconclusive; / = not tested or not shown; [ ] = remark or other dose. Unless noted, the call rests on the fitted dose curve; in most records, active means well fitted inhibition curve with a large enough effect (not every such curve was filed as active); inconclusive means small, poorly fitted or top-dose-only effect, or another doubt; inactive means no such curve, though single readings can be large or run the other way. Unless noted, on the % scale 0 is the no-effect control and ±100 the full control effect; potency means the concentration at half of the fitted maximal effect.

SMILES | Tau fibril FP | Tau fibril ThT | Tau fluor counter | HPGD block | ALDH1A1 inh | JMJD2E inh
CC(=O)/C(N=Nc1cc(C)ccc1O)=C(\C)O | -6.5% | -5.4% | -12.3% | / | 2µM* | -9.3%
Cc1nc(SCc2cccc(F)c2)[nH]c(=O)c1C#N | -3.2% | -19.8% | -14.1% | / | -11.4% | 28.2µM*
CCN(CC)C(=O)c1sc2c(c1C)c(=O)n(-c1ccccc1)c(=O)n2CC(=O)Nc1ccc(C)cc1C | 6.2% | 5.5% | 9.6% | / | / | /
COCCNC(=O)c1c(-c2ccccc2)c(-c2ccccc2)nn(C)c1=O | 0.3% | -4.7% | -8.3% | / | / | /
O=C(/C=C/c1ccncc1)c1ccc2c(c1)OCCO2 | -4.1% | ? | 5.3% | / | 0.891µM* | 4.6%
C=CCn1cnc2c(c1=O)c1nc3ccccc3nc1n2/N=C/c1cccc(OC)c1 | -11.6% | -15.1% | -16.7% | -21.1% | 11.2µM* | ?
O=C(c1ccccc1)N1CCC(c2nc3ccccc3o2)CC1 | 3.4% | -10.6% | -11.9% | / | / | /
Cc1ccccc1NS(=O)(=O)c1ccc2[nH]c3c(c2c1)CCCCC3 | 4.6% | -11.0% | 14.1µM*[quencher] | / | / | /
O=C(O)CCCN1C(=O)/C(=C\c2ccc(-c3nc4ccccc4s3)o2)SC1=S | ? | 2.51µM* | ? | / | / | ?
Cc1ccc(NC(=O)CN2C(=O)COc3ccc(S(=O)(=O)NC4CCCC4)cc32)c(Cl)c1 | 8.6% | 10.6% | -11.0% | / | / | /
COc1ccc(NC(=O)COC(=O)[C@@H](NC(=O)c2c(F)cccc2F)C(C)C)cc1 | 1.5% | 1.4% | 2.6% | / | ? | 3.9%
CCC(=O)Nc1ccc(C(=O)N/N=C/c2c(C)[nH]c3ccccc23)cc1 | ? | 11.2µM* | ? | / | 2.4% | -14.5%
O=C(COc1ccc(-c2nnc(N3CCCCC3)c3ccccc23)cc1)N1CCCCC1 | -5.4% | -14.3% | -3.0% | ? | 6.4% | 3.3%
COc1ccc(/C=N/NC(=O)c2ccncc2)c(C(=O)O)c1OC | 3.7% | -0.3% | 0.6% | / | / | 0.9%
CC(=O)NCC(=O)OCC(=O)N1c2ccccc2Sc2ccccc21 | 8.6% | ? | -24.8% | / | 25.1µM* | -4.4%
c1ccc2c(CSc3nnc(-c4ccncc4)o3)cccc2c1 | -2.4% | ? | -16.8% | 25.1µM* | -12.6% | -7.3%
COc1cccc(-c2noc(-c3cc(C(C)C)[nH]n3)n2)c1OC | 2.2% | -7.9% | -11.3% | / | / | /
CCOCCCn1c(=N)c(C(=O)NCc2ccco2)cc2c(=O)n3ccccc3nc21 | -17.7% | -7.7% | -14.4% | / | / | /
Cc1cc(C(=O)CCl)c(C)n1CCc1ccc(F)cc1 | 4.3% | -10.2% | -4.3% | / | 0.398µM* | 7.3%
O=C(CC1CCCCC1)NC1CCCC1 | -1.7% | -3.2% | -4.2% | 17.8µM* | 9.6% | -2.4%
CN(C(=O)Nc1ccccc1)C1CCS(=O)(=O)C1 (stereo not given) | 4.2% | -4.0% | 2.9% | -6.7% | 5.9% | 5.6%
Oc1oc(-c2cccc3ccccc23)nc1/C=N/c1nccs1 | 8.0% | -8.8% | -21.5% | -4.0% | 9.2% | -4.2%
O=C(Nc1ccc2nc(SCC(=O)N3CCOCC3)sc2c1)c1cccc(Br)c1 | -13.8% | 2.5% | ? | / | / | /
CC1=C(C(=O)OC(C)C)[C@@H](c2ccc(C)o2)NC(=O)N1 | 4.3% | -3.4% | -0.4% | -13.1% | -8.3% | 9.0%
O=C1C2Sc3[nH]c(=O)sc3C(c3ccccc3)C2C(=O)N1c1ccccc1 (stereo not given) | ? | ? | ? | -17.0% | ? | ?
SMILES | Tau fibril FP | Tau fibril ThT | Tau fluor counter | HPGD block | ALDH1A1 inh | JMJD2E inh
Cc1ccc(CSC2=Nc3ccccc3C3=NC(CCC(=O)N4CCN(c5ccccc5)CC4)C(=O)N23)cc1 (stereo not given) | -4.0% | ? | -23.2% | / | / | /
CCc1ccc(/C(C)=N\Nc2ccc([N+](=O)[O-])cc2)cc1 | -4.4% | 3.55µM* | ? | -4.5% | -3.1% | -14.3%
Cc1occc1C(=O)Nc1ccc2c(c1)OCCO2 | -10.4% | -1.4% | 1.4% | 15.8µM* | 12.6µM* | 1.6%
CCOc1ccc(OCc2ccc(C(=O)N3CCCC(C)C3)cc2)cc1 (stereo not given) | -4.9% | ? | -16.6% | / | ? | -1.4%
O=[N+]([O-])c1ccc(N2CCN(C(=S)NC3CCCCC3)CC2)cc1 | 0.4% | 10µM* | ? | -21.2% | 5.01µM* | -2.6%
COc1cccc(-c2nc(SCC(=O)NC3CCCC3)c(-c3ccc(F)cc3)[nH]2)c1 | 10.4% | ? | 12.6µM*[quencher] | / | / | /
Cc1ccc(N2C(=O)CC(NCC3CCCO3)C2=O)cc1 (stereo not given) | 1.2% | -9.4% | 0.4% | / | 20µM* | -10.8%
Cc1ccc2occ(C(c3nnnn3C3CCCC3)N3CCN(C(=O)c4ccco4)CC3)c(=O)c2c1 (stereo not given) | -8.9% | -11.7% | -5.9% | -5.0% | 1.12µM* | -0.4%
O=C(O)CCC(=O)NC1CCCCC1 | 4.4% | -4.2% | -1.8% | -4.0% | -8.4% | 0.7%
CCCN1CCN(C(=S)Nc2ccc([N+](=O)[O-])cc2)CC1 | -1.0% | -13.6% | -18.1% | / | 31.6µM* | 0.9%
Cc1cccc(N2CCN(C(=O)C3CCCN(S(=O)(=O)c4ccc(Br)s4)C3)CC2)c1C (stereo not given) | -2.7% | -14.5% | -13.4% | / | / | /
CCOC(=O)N1CCN(Cc2nc3c(c(=O)n(C)c(=O)n3C)n2Cc2cc(C)ccc2C)CC1 | 8.9% | -1.8% | 5.6% | -3.9% | 0.891µM* | -4.3%
Cc1ccc(NC(=O)CSc2nsc(SCC(=O)Nc3ccc(C)cc3C)c2C#N)c(C)c1 | -10.4% | 8.1% | -1.0% | / | ? | 9.3%
CCOc1cc(/C=C2\SC(=N)N(c3nonc3N)C2=O)ccc1OCCN1CCOCC1 | -7.8% | ? | -14.7% | / | 6.0% | -20.9%
CC(=O)N1c2ccc(S(=O)(=O)N3CCCCCC3)cc2CC1C(=O)NCc1ccccc1F (stereo not given) | 3.1% | 12.4% | 7.8% | / | / | /
S=C(NCCc1ccccc1)N1CCN(Cc2ccccc2)CC1 | 3.8% | 0.1% | -13.6% | 2.5% | 7.94µM* | ?
Cc1ccc(-c2nnc3n2N=C(c2ccccc2Br)CS3)cc1 | 3.0% | -13.7% | -2.1% | 22.4µM* | -6.1% | 3.2%
COc1ccccc1/C=N/NC(=O)c1ccc(NC(=O)c2cccc([N+](=O)[O-])c2)cc1 | 13.3% | ? | -24.1% | / | 7.94µM* | -2.8%
Cc1ccc(C)c2[nH]c(=O)c(CN(Cc3cccs3)C(=S)NCc3ccco3)cc12 | -3.4% | -1.8% | -15.3% | -10.1% | 25.1µM* | ?
O=C(COc1cccnc1[N+](=O)[O-])Nc1ccc(S(=O)(=O)N2CCOCC2)cc1 | -3.1% | -1.2% | -5.4% | / | -2.2% | 4.7%
O=C(O)Cc1[nH]cnc1C(=O)O | / | / | / | -0.6% | 10.5%[13.5 µM] | /

Screening data as filed in PubChem.
